The whole screen tested about 48,000 compounds, of which about 13,000 (27%) showed an effect of 50% or more. Some of the results follow.
system: Wolbachia pipientis; assay: Anti-Wolbachia Cell-Based Screen; type: functional; design: scale not given: in the data most compounds retested in dose-response had high values; conditions: 5 µM

SMILES	Percent Effect [%]
O=C(Cc1ccccc1F)NCCN1CCOCC1	3.995
Cc1nc(C2CCCN(C(=O)c3ccoc3)C2)no1 (centres undefined)	101.5
Cc1ccc(OCCN(C)Cc2cscn2)cc1	-7.225
CCOc1ccc(S(=O)(=O)NCCc2ccc(N(C)C)cc2)cc1C	13.74
Cc1nn(C)c(C)c1OCC(=O)NCc1cccc(CO)c1	-2.193
Cn1c(C2CC2)nc2c1CCN(CCOc1ccc(C#N)cc1)C2	-1.848
CC(=O)NCCN1CCC(c2cccs2)CC1	-11.86
CN(c1ccncn1)C1CC2(CCN(C(=O)c3cccs3)C2)C1 (centres undefined)	5.118
CCCn1[nH]cc/c1=N\C(=O)CN1CCCC1c1c(C)nn(C)c1C (centres undefined)	-11.65
c1cnc(N2CCO[C@H]3CN(CC4CCCC4)C[C@H]32)cn1	112.8
CCCS(=O)(=O)N1CC(=O)N(Cc2ccccc2OC)CC(O)C1 (centres undefined)	89.31
O=C(NCC1(c2ccc(F)cc2)CC1)N1CCC2(CCOC2)C1 (centres undefined)	-4.934
CCN1CCc2onc(CNc3ncccn3)c2C1	1.38
Cc1cc(C(=O)N2CC[C@H]3[C@H]2CCN3S(C)(=O)=O)c(C)o1	109.3
O=c1cc(CN2CCCC2)nc2n1CCCN(Cc1ccoc1)C2	85.96
Cc1cccc(C)c1NC(=O)c1cccc(N(C)S(C)(=O)=O)c1C	108.1
Cc1cccc(OC2CCN(c3ccc(C#N)cn3)CC2)n1	-50.95
Cc1nc(CN(CCS(C)(=O)=O)C(C)C)cs1	-0.8172
O=C(NCCn1ccnc1)c1cc(Br)c[nH]1	-7.332
CC(C)NC(=O)CCC(=O)N1CCC(c2noc3cc(F)ccc23)CC1	90.62

SMILES	Percent Effect [%]
Cc1cc(NCCc2nnc(N)s2)nc(-c2cccnc2)n1	111.6
O=C(CN1CCOc2ccc(Cl)cc21)NCc1ncc[nH]1	-5.45
CCC(Cn1ccc2[nH]c(=O)c(C#N)cc2c1=O)OC (centres undefined)	-23.91
Cc1cnc(CN2CCCCC2c2nc(-c3ccccc3)no2)cn1 (centres undefined)	19.76
COc1ccc(CN(C)[C@@H]2CN(C(=O)c3cccnc3)C[C@H]2O)cc1	87.24
NC(=O)NC(CC(=O)N1CCc2sccc2C1)c1ccccc1F (centres undefined)	105.1
O=C(c1ccccn1)N1CCC2(CNS(=O)(=O)c3cnccc3O2)C1 (centres undefined)	119.5
Cc1cc(-c2ccc(C(C)N3CCCCC3)cc2)cnc1N (centres undefined)	11.64
Cc1cnc(CN(C)C2CCN(CC(=O)Nc3c(C)n[nH]c3C)C2)o1 (centres undefined)	-8.354
Cc1cnn(CC2CCCN2C(=O)c2cccnc2-n2cncn2)c1 (centres undefined)	106.4
CC(C)c1cc(CN2CCC(CC(=O)O)CC2)no1	25.42
CC(=O)N1CCC(C(=O)NCCN2CCCC(C)C2)CC1 (centres undefined)	4.421
Cc1ccc(N2CCCc3sc(C(=O)NCCC#N)nc32)nn1.O=C(O)C(F)(F)F	-4.317
CC(C)Cc1cc(CNC(=O)c2ccccc2C2CCNC2)no1 (centres undefined)	0.6659
O=C(CCc1cccnc1)N1CCCC(n2cncn2)C1 (centres undefined)	-7.114
O=C(O)C(F)(F)F.O=C(O)C(F)(F)F.OCCN1CC2(CCN(CC3CC3)CC2)c2ccccc21	-29.18
CCOCCn1c(=O)[nH]c2cc(C(=O)N(C)Cc3nc(C)c[nH]3)ccc21	-5.58
CCC1C=CCN1C(=O)c1cc(COc2ccccc2OC)[nH]n1 (centres undefined)	105.4
Cc1ccc(S(=O)(=O)N2CC(C)Oc3ncccc32)c(F)c1 (centres undefined)	-7.297
CN1C(=O)[C@H](OC(N)=O)[C@@H](C(=O)Nc2ccccc2)C12CCNCC2	104.3

SMILES	Percent Effect [%]
O=C(NCc1cccnc1-n1cccn1)C1CC(=O)N(CC2CC2)C1 (centres undefined)	-9.395
Cc1cnn(CC2CCCCN2c2nn3cc(C)nc3s2)c1 (centres undefined)	94.21
CN(Cc1ccsc1)C(=O)Nc1cccnc1N1CCCC1	3.447
Cn1cnnc1S(=O)(=O)C1CCN(S(=O)(=O)C2CC2)CC1	-4.739
CN(C)[C@H]1CCCCN(Cc2cnc(NCc3ccccc3)nc2)C1	-3.217
O=C(Oc1ccccc1)N1CCC(CNS(=O)(=O)c2cccnc2)CC1	12.7
O=c1c2c(ncn1CCCO)nc1n2CCC1	-24.45
CSc1ccc2cc(CN(C)CCCN(C)C)c(=O)[nH]c2c1	-7.905
CC(O)CCN(C)c1nc2ccccc2c(=O)[nH]1 (centres undefined)	20.77
Cn1cc(C(=O)N2CCCC(n3cccn3)C2)c2ccccc21 (centres undefined)	-10.45
Cc1cccc(CN2CCN(C(=O)c3cccnc3O)CC2)c1	-8.356
O=C1CC(c2ccncc2)c2c(c(C(=O)O)cn2-c2ccc(F)cc2)N1 (centres undefined)	5.752
Cc1cccc(-n2ncc(C(=O)N3CCn4c(C)nnc4C3)c2C)c1	-8.447
CCC(C)(C)NC(=O)CN(Cc1cccc(O)c1)C1CCC(O)CC1 (centres undefined)	-0.7077
Cc1cc(C(F)(F)F)nn1CCNC(=O)C(C)n1ccnc1C(C)C (centres undefined)	0.9025
CN(C)c1nccc(CNS(=O)(=O)c2cc(Cl)cc(Cl)c2)n1	-1.753
CNC(=O)[C@@H]1C[C@@H](n2cc(-c3ccc(CN4CC=CC4)cc3)nn2)CN1	109.8
CCn1nc2c(cc1=O)CN(c1nc3ccccc3s1)CC2	17.49
CCc1cnc(N2CC3(CCN(C(=O)c4ccoc4)C3)C2)nc1	-9.292

— ChEMBL document CHEMBL3988442, “University of Dundee, Small-Polar-MMV Screening Library” (2021)
